Source: PubChem BioAssay
This is a sample that favours compounds with a hit; in the whole collection about 1.2% have one here.
RGS4-Gao reg: human RGS4-Galphao interaction regulation; binding response (% of control), % at 10 µM; AID 1415; 220,000 tested, 0.33% active; P09471; Multiplexed bead flow cytometry, RGS4-Galphao binding; actives lie on both sides; in the data active = binding response below about 49% or above about 150%; inactive = in between;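 also: fluorescent Galphao activated with aluminum fluoride binding bead-coupled RGS4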
Target sequence (P09471 whole entry, looked up): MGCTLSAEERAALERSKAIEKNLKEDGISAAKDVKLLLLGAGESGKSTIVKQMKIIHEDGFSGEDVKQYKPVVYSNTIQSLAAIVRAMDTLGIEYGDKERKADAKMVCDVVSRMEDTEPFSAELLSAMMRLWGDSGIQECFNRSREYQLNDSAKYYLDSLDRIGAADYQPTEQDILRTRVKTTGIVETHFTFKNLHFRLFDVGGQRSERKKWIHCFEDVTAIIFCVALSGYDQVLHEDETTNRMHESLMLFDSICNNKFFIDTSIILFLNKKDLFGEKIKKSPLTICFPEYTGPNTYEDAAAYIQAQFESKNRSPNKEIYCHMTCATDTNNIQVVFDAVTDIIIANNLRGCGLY
Avidin fluor: avidin bead compound fluorescence profile; Avidin beads, compound fluorescence 488/530 nm, flow cytometry; hits give high values; fluorescence (KMESF) at 10 µM; 220,000 tested, 0.38% active; AID 1775; in the data active = fluorescence above about 47
RGS8-Gao: modulates binding of RGS8 to human Galphao; P09471; AID 1423; 220,000 tested, 0.34% active; response (percent of control binding), % at 10 µM; multiplexed bead flow cytometry; actives lie on both sides; in the data active = response below about 60% or above about 140%; inactive = in between;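 also: Galphao activated as the GDP aluminium fluoride complex binding bead-coupled RGS8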
RGS7-Gao: human RGS7-Galphao interaction regulation. P09471. Multiplexed bead flow cytometry, RGS7-Galphao binding; actives lie on both sides. binding response (% of control), % at 10 µM. 220,000 tested, 0.35% active. AID 1439; in the data active = binding response below about 49% or above about 150%; inconclusive = no clear call, values can overlap the other calls; inactive = in between;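 also: fluorescent Galphao held in activated GDP-AlF4 state binding bead-coupled RGS7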
GSH bead fluor: GSH bead compound fluorescence profile | AID 1776 | 190,000 tested, 0.25% active | GSH beads flow cytometry, compound fluorescence 488/530 nm; hits give high values | fluorescence (KMESF) at 10 µM; in the data active = fluorescence above about 89;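 also: glutathione beads carrying GST-tagged Bcl family fusion proteins plus one bare bead set; values are compound well signal with DMSO vehicle wells as background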
RGS16-Gao HTS: regulators of human RGS16-Galphao interaction; 220,000 tested, 0.38% active; bead-based flow cytometry RGS16-Galphao binding, fluorescence; actives lie on both sides; AID 1441; O15492+P09471; binding response (% of control), % at 10 µM; call rule not given here;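 also: Galphao activated by GDP with aluminum fluoride before binding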
Target sequence (O15492 whole entry, looked up): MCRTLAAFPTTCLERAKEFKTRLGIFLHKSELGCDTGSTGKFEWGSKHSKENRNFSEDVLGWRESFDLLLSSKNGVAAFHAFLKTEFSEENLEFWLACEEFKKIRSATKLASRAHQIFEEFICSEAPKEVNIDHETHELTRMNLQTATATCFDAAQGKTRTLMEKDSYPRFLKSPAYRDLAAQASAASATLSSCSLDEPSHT
Target sequence (P09471 whole entry, looked up): as the sequence (P09471 whole entry, looked up) above
Numbers without * were called inactive; ? = inconclusive; . = no result given; ! = repeats disagree; [ ] = dose if it differs, or a comment.

SMILES | RGS4-Gao reg | Avidin fluor | RGS8-Gao | RGS7-Gao | GSH bead fluor | RGS16-Gao HTS
COc1ccc(OC)c(-c2c3cc(O)c(=O)cc-3oc3cc(O)c(O)cc23)c1 | 38.7* | -3 | 35.7* | 4.7* | 274* | 17.0*
CCN(CC)c1ccc(/C=c2\sc3nnc(-c4ccccc4Cl)n3c2=O)cc1 | 133.9 | 28 | 100.4 | 125.0 | 104* | 133.4
NC(=O)c1ccc(NC(=O)CSc2nnc(-c3ccccn3)n2N)cc1 | 98.8 | 10 | 99.7 | 98.8 | 12 | 99.1
CC(C)(C)SCCNS(=O)(=O)c1ccc2ccccc2c1 | 101.4 | 9 | 100.0 | 99.0 | 31 | 104.0
CCOC(=O)c1cccc2c1-c1ccccc1/C2=N/O | 102.5 | 19 | 106.4 | 101.6 | 6 | 106.3
CCOC(=O)c1nn(-c2ccccc2)c(=O)cc1SC(C)C | 103.2 | 21 | 108.1 | 101.6 | 25 | 133.8
Cc1ccc(C(=O)N(C)CC(=O)Nc2ccc(F)c(F)c2F)o1 | 102.6 | 11 | 104.2 | 106.4 | 13 | 102.8
CC(C)Cn1c(=O)c2c(nc3n2CCCN3CCc2ccccc2)n(C)c1=O | 97.9 | 5 | 86.3 | 96.2 | 257* | 52.2
O=C(C1CCN(S(=O)(=O)N2CCC3(CC2)OCCO3)CC1)N1CCN(Cc2ccccc2)CC1 | 129.9 | 133* | 98.2 | 146.6 | 26 | 123.5
S=c1[nH]nc(-c2ccccc2Cl)n1CC1CCCO1 (stereo unspecified) | 102.5 | 52* | 101.1 | 110.3 | 30 | 103.9
CCOc1ccccc1C(=O)N[C@H](C(=O)Nc1cc(S(=O)(=O)N(C)C)ccc1OC)C(C)C | 97.3 | 12 | 99.1 | ? | 15 | 100.1
O=C(CNS(=O)(=O)c1c(Cl)cccc1Cl)OCC(=O)N1CCN(c2ccccc2)CC1 | 100.9 | 13 | 103.6 | 99.4 | 8 | 111.5
Cc1ccc(S(=O)(=O)n2ccc(=O)[nH]2)cc1 | 104.4 | 6 | 109.5 | 108.3 | 20 | 103.2
CC(=O)Nc1cccc(OCC(=O)NS(=O)(=O)c2ccc(Cl)cc2)c1 | 104.1 | 28 | 100.0 | 103.8 | 99* | 106.5
COc1ccc(CCNC(=O)c2cc(-c3cc(C)c(C)cc3O)n[nH]2)cc1OC | 109.0 | 90* | 96.5 | 131.6 | 22 | 105.0
COc1ccc(N=C2S/C(=C\c3ccc(OCC(=O)O)cc3)C(=O)N2CCc2c[nH]c3ccccc23)cc1 | 96.4 | 11 | 99.7 | 95.7 | 27 | 100.7
CCOC(=O)C1=C(c2ccccc2)N(C)C(=O)NC1c1ccc(OC(F)F)c(OC)c1 (stereo unspecified) | 103.6 | 56* | 99.7 | 123.2 | 13 | 106.6
CN(CC(=O)Nn1cnnc1)S(=O)(=O)c1ccccc1 | 102.8 | 8 | 102.5 | 104.2 | 12 | 104.2
CCc1cccc(C)c1NC(=O)C1CCCO1 (stereo unspecified) | 113.9 | 5 | 104.9 | 112.1 | 251* | 65.5
CO/N=C/C(=N\Nc1ccc(C)cc1)C(=O)c1ccc(OC)cc1 | 100.6 | 10 | 104.9 | 105.0 | 14 | 107.3
COc1ccc(C(O)c2coc3ccc(O)c(CN(C)C)c23)cc1 (stereo unspecified) | 102.9 | 83* | 99.5 | 115.5 | 16 | 92.3
CCCC(=O)Nc1ccc2oc(-c3ccc(OC)c(Br)c3)nc2c1 | 102.7 | 54* | 99.1 | 108.6 | 24 | 100.5
Cc1cc(C)n(CC(O)CN(c2ccccc2)S(=O)(=O)c2ccccc2)n1 (stereo unspecified) | 100.4 | 67* | 96.0 | 145.9 | 39 | 115.6
Cc1ccc(C)c(/C(O)=C2\C(=O)C(=O)N(Cc3cccnc3)C2c2cccnc2)c1 (stereo unspecified) | 95.5 | 49* | 97.3 | 105.0 | 18 | 96.7
CCn1c(C)cc2c(c1=O)C(c1ccc3c(c1)OCO3)C(C#N)=C(N)O2 (stereo unspecified) | 105.5 | 63* | 102.8 | 113.9 | 17 | 105.6
SMILES | RGS4-Gao reg | Avidin fluor | RGS8-Gao | RGS7-Gao | GSH bead fluor | RGS16-Gao HTS
Cc1cc(C)n(C(=O)COc2ccc([N+](=O)[O-])cc2)n1 | 101.8 | 3 | 102.0 | 102.0 | 8 | 107.8
COc1ccc(C2NC(=O)C(C)S2)cc1 (stereo unspecified) | 96.0 | 51* | 95.8 | 135.7 | 10 | 99.3
CSc1nnnn1-c1c(C)cccc1C | 99.2 | 7 | 101.3 | ? | . | 99.6
c1cncc(CNc2nc(N3CCOCC3)nc(N3CCOCC3)n2)c1 | 111.2 | 67* | 95.4 | 131.5 | 34 | 98.1
COc1ccccc1NC(=O)NCCCl | 103.7 | 92* | 99.8 | 137.1 | 12 | 108.3
NC(=O)c1oc2ccccc2c1NC(=O)c1ccccc1 | 98.0 | 7 | 100.2 | 98.3 | 259* | 98.0
COc1ccc(NC(=O)CN2CCN(CC(=O)Nc3ccc4c(c3)OCO4)CC2)cc1 | 94.1 | 4 | 97.9 | 95.6 | 35 | 98.9
C=CCn1c(CCNC(=O)c2ccccc2F)nnc1SCc1nc2ccccc2c(=O)[nH]1 | 100.1 | 13 | 98.1 | 99.7 | 35 | 99.2
COc1ccc(-c2noc(CCC(=O)O)n2)cc1 | 94.6 | 11 | 95.7 | 95.1 | 23 | 94.0
Cc1ccc(-c2nc3sc4c(c3c(=O)n2N)CC(C)(C)OC4)cc1 | 99.8 | 55* | 99.5 | 103.3 | 25 | 105.9
COC(=O)CSc1nccc(C)n1 | 99.3 | 7 | 100.6 | 101.0 | 11 | 99.2
Cc1cc2occ(CC(=O)O)c2cc1C | 96.7 | 7 | 100.6 | 97.9 | 234* | 95.4
CCOC(=O)c1[nH]c(C)c(C(=O)Nc2ccccc2F)c1C | 102.3 | 108* | 97.3 | 127.4 | 25 | 104.6
CC(OC(=O)c1cc2sccc2n1C)C(=O)NCC1CCCO1 (stereo unspecified) | 97.1 | 12 | 100.6 | 101.4 | 13 | 102.1
CCOc1ccc(N2C(=O)/C(=C/c3cccs3)N(C)C2=S)cc1 | 100.0 | 2 | 102.3 | 104.9 | 5 | 104.3
C=CCNC(=O)COC(=O)c1ccc(Sc2nncn2C)c([N+](=O)[O-])c1 | 106.7 | 86* | 102.9 | 136.2 | 5 | 110.5
C=CCN1C(=O)S/C(=C/c2ccsc2)C1=O | 105.5 | 4 | 91.5 | 105.8 | 108* | 72.8
CCC(=O)N1CCc2cc(Br)cc(S(=O)(=O)CCC(=O)NCc3ccco3)c21 | 97.5 | 51* | 99.7 | 101.3 | 20 | 100.5
CC(C)(C)NC(=O)c1cccc(NC(=O)c2ccc(NC(=O)c3ccco3)cc2)c1 | 98.7 | 10 | 100.9 | 101.7 | 29 | 99.7
O=C(NNC1=NCCC1)c1ccc(Br)cc1 | 115.0 | 5 | 136.2 | 111.0 | 261* | 213.5
CCn1c(CNC(=O)c2ccco2)nnc1SCC(=O)Nc1ccc(Br)cc1F | 101.4 | 23 | 101.9 | 100.9 | 15 | 102.5
